Test results taken from the supplement of paper PMC6763611.

Tested on: Plasmodium falciparum NF54
Test: growth inhibition relative to untreated control; higher = more inhibition
Conditions: 72 h
Procedure, shortened: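 P. falciparum NF54 ring stages (1% hematocrit, 1% parasitemia, 100 μL/well in 96-well half-area dark plates) were exposed for 72 h at 37 °C to single 5 μM or 1 μM doses of Pathogen Box compounds. The medium was minimal RPMI or minimal RPMI plus chorismate end-products (2.2 μM folate, 7.3 μM pABA, 7.3 μM pHBA, 111 μM tyrosine, 90 μM phenylalanine, tryptophan). Growth inhibition was read by SYBR Green, normalised to untreated controls, with uninfected erythrocytes as background.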

[1] = 1 µM, MM + chorismate end-products (CM screening medium)
[2] = 5 µM, MM + chorismate end-products (CM screening medium)

| Structure (SMILES) | growth inhibition [1] [%] | growth inhibition (1 µM, minimal medium (MM)) [%] | growth inhibition [2] [%] | growth inhibition (5 µM, minimal medium (MM)) [%] |
| --- | --- | --- | --- | --- |
| Cn1ccnc1CNCCS(=O)(=O)c1cccc(Nc2ccc(-c3cccc(F)c3)cn2)c1 | < 0 | < 0 | 26.9 | 3.75 |
| Cc1cc(C)cc(COc2ccc3c(C)c(CCC(=O)O)c(=O)oc3c2C)c1 | 22.5 | 15.7 | < 0 | < 0 |
| CC1(C)Cc2c(c(N3CCOCC3)nc3snc(Br)c23)CO1 | 79.2 | 74.4 | 53.9 | 19.1 |
| Nc1ncnc2c1c(Cc1cccc3ccccc13)nn2CC1CCNCC1 | 18.3 | 59.9 | 19.1 | < 0 |
| CCOC(=O)c1c(NC(=O)c2c(F)c(F)c(F)c(F)c2F)sc(C(N)=O)c1C | 28.3 | < 0 | 14.8 | 13.1 |
| Cc1cc(C)c2cc(C(=O)NC3CCCCCCC3)[nH]c2c1 | 34.2 | 0.728 | 55.4 | < 0 |
| Cc1ccc(C(=O)Nc2ccc(S(=O)(=O)O)c3cc(S(=O)(=O)O)cc(S(=O)(=O)O)c23)cc1NC(=O)c1cccc(NC(=O)Nc2cccc(C(=O)Nc3cc(C(=O)Nc4ccc(S(=O)(=O)O)c5cc(S(=O)(=O)O)cc(S(=O)(=O)O)c45)ccc3C)c2)c1 | < 0 | < 0 | < 0 | 12.6 |
| CC1CCCCN1C(=O)NCCc1coc(-c2ccc(F)cc2)n1 (stereo not drawn) | < 0 | 8.79 | < 0 | < 0 |
| COc1cc(NC(C)CCCN)c2ncccc2c1 (stereo not drawn) | 51.1 | 54.5 | 64.3 | 38 |
| CC(=O)N(CCN(C(=O)c1ccc(F)cc1)c1ccccc1)c1ccccc1 | < 0 | < 0 | 20.2 | < 0 |
| CCN(CC)C(=O)N1CCN(C)CC1 | 31.7 | 2.45 | < 0 | < 0 |
| Cc1cccc(-c2nc(Nc3ccncn3)c3sccc3n2)n1 | 81.1 | 89.4 | > 100 | 98.7 |
| c1csc(-c2cnc3sc(NCC4CCOCC4)nn23)c1 | 60.9 | 68.8 | > 100 | 95 |
| CC(C)C(Oc1cccc2ccccc12)C(=O)O (stereo not drawn) | 17.4 | 13.6 | < 0 | 0.0991 |
| O=C(Nc1c(O)cccc1-c1nc2c(C(=O)O)cccc2o1)c1cc(-c2ccccc2)on1 | > 100 | < 0 | < 0 | < 0 |
| CC(C)(C)OC(=O)N1CCN(c2cc(-c3ccc(Oc4ccccc4)cc3)n[nH]2)CC1 | < 0 | 18 | 64.8 | 16.8 |

| Structure (SMILES) | growth inhibition [1] [%] | growth inhibition (1 µM, minimal medium (MM)) [%] | growth inhibition [2] [%] | growth inhibition (5 µM, minimal medium (MM)) [%] |
| --- | --- | --- | --- | --- |
| CNc1snc(C)c1C(=O)NCCOc1ccc(OC)cc1 | 42.3 | < 0 | 42.9 | 34.9 |
| CCc1nc2ccc(Cl)cn2c1C(=O)NCc1ccc(N2CCC(c3ccc(OC(F)(F)F)cc3)CC2)cc1 | < 0 | < 0 | 91 | 71.4 |
| CCOc1ccccc1C(=O)Nc1cccc(-c2nc3ncccn3c2C)c1 | 75.8 | 76.7 | 95.8 | 85.4 |
| COc1ccc(-c2cnc3cnc(-c4cccc(OC(C)C)c4)cn23)cc1 | 36.4 | 34.1 | < 0 | 8.04 |
| O=C(Nc1cccnc1)c1c(O)c2cccc3c2n(c1=O)CC3 | 6.17 | 21.1 | 4.63 | < 0 |
| COc1cncc(-c2cncc(N3CCN(c4ccncc4)CC3)n2)c1 | > 100 | > 100 | 97.4 | 89.1 |
| O=C(Nc1nnc(-c2ccc(Cl)cc2)o1)c1cccc(C(F)(F)F)c1 | 11.8 | 33 | 42.7 | < 0 |
| COc1cccc2c(C)nc(N=C(N)N)nc12 | 70.2 | 71.3 | 92.4 | 89.2 |
| COc1cc(OC)cc(C(=O)NCC2Cc3cc(Cl)cc(-c4ccncc4)c3O2)c1 (stereo not drawn) | 91.9 | > 100 | 93 | 91.9 |
| Cc1ccccc1C(=O)N1N=C(Nc2ccccc2)SC1(C)C | 49.8 | 9.58 | < 0 | 5.01 |
| Cc1cc(NC(=O)c2ccc(S(=O)(=O)N(Cc3ccccc3)C(C)C)cc2)no1 | 95.5 | > 100 | 99.8 | 93.1 |
| CCN(CC)S(=O)(=O)c1ccc(C(=O)Nc2cc(C)nn2-c2nc(C)c(C)c(=O)[nH]2)cc1 | 19.9 | 10.2 | 78.9 | 55.2 |
| CCc1cc(=O)n(C)c(SC(C)C(=O)Nc2ccc(F)cc2)n1 (stereo not drawn) | < 0 | 2.62 | 96.9 | 94.5 |
| O=C(Nc1cccc(-c2ccc(NCCCN3CCCC3)nc2)c1)c1ccccc1 | 96.3 | > 100 | 63.2 | 81.1 |
| Nc1ccc(C(=O)Nc2ccc(-c3nc4ccccc4o3)cc2)cc1 | 23.2 | 18.2 | 55.7 | 26.5 |
| CN1CCC(NCc2cccc(-c3ccc(S(=O)(=O)NCc4ccccc4)cc3)c2)CC1 | 96.4 | > 100 | 96 | 94.2 |
